Shown are actives, neighbours in structure and some others; about 1.2% of the full set was active somewhere.
EPAC1 antagonist – qHTS for Antagonist of cAMP-regulated guanine nucleotide exchange factor 3 (EPAC1): primary screen. 0.14% of 360,000 active. EPAC1 GEF assay, Rap1b-BODIPY-GDP exchange fluorescence. AID 720709, 2013. Potency, µM (titrated, usually from 115 µM), actives largely listed as inhibitors; note: nearly all actives have a fitted effect of over 50% in size
EPAC2 antag – qHTS for Antagonist of cAMP-regulated guanine nucleotide exchange factor 2 (EPAC2): primary screen; Rap guanine nucleotide exchange factor 4 (Homo sapiens), Q8WZA2; EPAC2 GEF exchange of Rap1B-BODIPY-GDP, fluorescence; Potency, µM (doses to about 114 µM), usual class: inhibitors; 0.18% of 360,000 active; AID 720708, 2013; note: nearly all actives have a fitted effect of over 45% in size
EPAC1 ag – qHTS for Agonist of cAMP-regulated guanine nucleotide exchange factor 3 (EPAC1): primary screen; Rap guanine nucleotide exchange factor 3 (Homo sapiens), O95398; EPAC1 agonist qHTS, biochemical assay; response scale: 100% = response to 6.5 mM cAMP; Potency, µM (titrated, usually from 154 µM), hits mostly activators; 0.073% of 360,000 active; AID 720707, 2013; note: nearly all actives have a fitted effect of over 60% in size
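Read-out is the fluorescence drop as BODIPY-GDP leaves Rap1B (480 nm excitation, 540 nm emission), recorded every 5 minutes over 30 minutes. Reactions held 100 nM EPAC1, 250 nM Rap1B–BODIPY-GDP and 50 uM GDP, with 6.5 mM cAMP setting full activation.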
USP1-UAF1 inh – Inhibitors of USP1/UAF1: Primary Screen | Potency, µM (highest dose often 57.1 µM), usual class: inhibitors | recombinant USP1/UAF1, Ub-Rhodamine cleavage fluorescence | 0.23% of 390,000 active | Ubiquitin carboxyl-terminal hydrolase 1 (Homo sapiens), O94782 | AID 743255, 2014; note: nearly all actives have a fitted effect of over 60% in size
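1 nM enzyme complex + cpd, 15 min RT; start with Ub-Rho 150nM final; kinetic fluorescence ex 480/em 540, 6 reads q60 s. Buffer 50mM HEPES pH 7.8, 0.5mM EDTA, 0.1 mg/ml BSA, 1mM TCEP, 0.01% Tween-20.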
EPAC2 agonist – qHTS for Agonist of cAMP-regulated guanine nucleotide exchange factor 4 (EPAC2): primary screen; 0.079% of 360,000 active; Rap guanine nucleotide exchange factor 4 (Homo sapiens), Q8WZA2; EPAC2 activation, biochemical qHTS; response scale: 100% = 6.5 mM cAMP response; AID 720711, 2013; Potency, µM (top dose mostly 154 µM), actives largely listed as activators; note: nearly all actives have a fitted effect of over 50% in size
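EPAC2 (100 nM) mixed with Rap1B loaded with BODIPY-GDP (250 nM) plus 50 uM unlabeled GDP; compounds pinned in, 5 min RT, then read every 5 min for 30 min (ex 480, em 540 nm). Normalized to cAMP control.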
VDR inh – Inhibitors of the vitamin D receptor (VDR): qHTS. Potency, µM, actives largely listed as inhibitors. Vitamin D3 receptor (Homo sapiens), P11473. VDR-SRC2-3 peptide fluorescence polarization, 2 h. 0.93% of 400,000 active
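Signal is fluorescence polarization, reporting how far test compounds block the interaction of VDR with the SRC2-3 coregulator peptide after a 2 h room-temperature incubation.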
Numbers stand for hits; i = inactive; ? = inconclusive; nt = not tested or not shown; ! = not confirmed by another sample. Calls come from the whole dose curve; as a rule, active = well fitted curve in the direction sought with a large enough effect; inconclusive = small, poorly fitted or top-dose-only effect, or another doubt; inactive = no such curve, though single readings can be large; an effect the other way counts as inactive or inconclusive.

SMILES	EPAC1 antagonist	EPAC2 antag	EPAC1 ag	USP1-UAF1 inh	EPAC2 agonist	VDR inh
N#C/C(=C\c1c(Oc2ccc(Cl)cc2)nc2ccccn2c1=O)C(=O)NC1CCS(=O)(=O)C1 (stereo unspecified)	i	i	i	i	i	50.1µM
CC(=O)Nc1ccc(S(=O)(=O)Oc2cccc(/C=C3\SC(N)=NC3=O)c2)cc1	i	i	i	i	i	35µM
O=C(N/N=C/c1c(O)n(-c2ccccc2Cl)c(=O)c2ccccc12)C1COc2ccccc2O1 (stereo unspecified)	10µM	i	i	i	i	i
COc1ccc(CNC(=O)C[C@H]2C[C@H](C(=O)N3CCCCC3)[C@@]3(CCc4ccccc4)c4[nH]c5cc(-c6ccco6)ccc5c4CCN3C2=O)cc1OC	i	i	i	i	i	89µM
O=c1c2ccccc2nc(/C=C/c2cccnc2)n1CCc1ccccc1	79µM	i	i	i	i	i
Cc1cccc(N2CCN(S(=O)(=O)c3ccc(-c4cc(C(F)(F)F)on4)s3)CC2)c1C	nt	nt	nt	i	nt	i
CCCCC/C=C\C/C=C\C/C=C\CCCCCCC(=O)NCC(=O)O	nt	nt	nt	nt	nt	i
O=C(Nc1ccc(-c2nc3ccc(NC(=O)c4cccs4)cc3[nH]2)cc1)c1cccs1	?	50µM	i	?	?	i
COc1ccc(OC(C)C(=O)NCc2nc(-c3cccc(C)c3)no2)cc1 (stereo unspecified)	nt	nt	nt	i	nt	i
Cc1nnc(SCC2=C(C(=O)O)N3C(=O)C(NC(=O)COc4ccc(F)cc4)C3SC2)s1 (stereo unspecified)	i	i	i	i	i	79.4µM
CCC1Nc2ncnc(N3CCN(c4ccccc4)CC3)c2N(Cc2ccc(OC)cc2)C1=O (stereo unspecified)	i	i	i	i	i	i
C=CCC(C)(O)c1cccc(Br)c1 (stereo unspecified)	nt	nt	nt	nt	nt	i
CC(C)C(C(=O)O)N1C(=O)/C(=C/c2ccc(Br)cc2)SC1=S (stereo unspecified)	nt	nt	nt	nt	nt	5.01µM
C=CCSCC(N)C(=O)O (stereo unspecified)	nt	nt	nt	nt	nt	i
CC(C)(C)OC(=O)NC(Cc1ccccc1)C(=O)NC1COC2CC(n3ccc(=O)[nH]c3=O)OC12 (stereo unspecified)	nt	nt	nt	nt	nt	i
O=C(c1ccccc1NS(=O)(=O)c1ccc([N+](=O)[O-])cc1[N+](=O)[O-])N1O[C@@H]2C=C[C@H]1C2	i	i	i	?	i	45µM
O[C@@H]1COC2[C@@H](O)CO[C@@H]21 (stereo partly specified)	nt	nt	nt	nt	nt	i
COc1cc(/C=C2/SC(=S)NC2=O)ccc1OS(=O)(=O)c1ccc(C)cc1	45µM	40µM	i	?	i	50µM
Cc1cccc(C2=N[C@@H](Cc3ccccc3)CO2)c1	nt	nt	nt	nt	nt	i
O=C(Nc1cc(-c2ccc(F)c(F)c2)no1)c1ccccc1F	nt	nt	nt	i	nt	i
Cc1ccc(CSC2=NCCN2S(=O)(=O)c2ccccc2)cc1	i	i	i	i	i	i
C=CCNc1nc(-c2cccs2)c(CC(=O)O)s1	i	i	i	i	i	i
CNCc1ccccc1Sc1cccc(O)c1	i	i	i	i	i	i
CN1CCc2c(sc3c2C(=O)NC(c2ccc(OC(=O)c4ccc(C(C)(C)C)cc4)cc2)N3)C1 (stereo unspecified)	nt	nt	nt	31.6µM	nt	i
Cc1ccc(/C=C2\SC(=S)N(C(Cc3ccccc3)C(=O)O)C2=O)cc1 (stereo unspecified)	i	i	i	?	i	50.1µM
SMILES	EPAC1 antagonist	EPAC2 antag	EPAC1 ag	USP1-UAF1 inh	EPAC2 agonist	VDR inh
COc1cccc(/C=C2/NC(=O)N(CC(=O)Nc3ccc(C)cc3)C2=O)c1OCc1cccc(C(=O)O)c1	?	i	i	25µM	i	i
Cc1ccc(N=Cc2cc(Cc3ccccc3Cl)cc([N+](=O)[O-])c2O)c(O)c1	?	?	i	17.8µM	i	i
Cc1cccc(C(=O)Nc2nnc(S(=O)(=O)N(C)Cc3ccco3)s2)c1	i	i	i	i	i	89µM!
O=C1c2ccccc2C(=O)N1OS(=O)(=O)c1ccc(F)cc1	i	i	i	i	i	i
CC(=O)Nc1ccc(NC(=O)C2(C)CC2(Cl)Cl)cc1 (stereo unspecified)	i	i	i	i	i	79.4µM
CCOc1ccc(C2NC(=O)C(C#N)=C(S)N2c2ccc(C)cc2)cc1OC (stereo unspecified)	i	i	i	i	i	18µM
Cc1c(N(C)S(=O)(=O)c2cccc(C(=O)NC(C)C)c2)c(=O)n(-c2ccccc2)n1C	i	i	i	i	i	79µM

Screening results: PubChem BioAssay, National Center for Advancing Translational Sciences (NCATS)
